Experimental data as given in PubChem BioAssay (EPA / NIEHS).
Activity calls are given as the source filed them. How the source made its calls: active means hit-call score of the fitted dose curve at least 0.9, where 1 is the maximum; inactive means score below 0.9.

Target: Aryl hydrocarbon receptor (Homo sapiens) (UniProt P35869)
Test: ATG_Ahr_CIS: Attagene CIS-FACTORIAL HepG2 Assay for human Aryl Hydrocarbon Receptor (Ahr) (AID 2282930)
Conditions: HepG2 AhR cis-factorial reporter transcription; actives raise or lower the signal
Experimental: ATG_CIS is a cell-based, multiplexed-readout assay that uses HepG2, a human liver cell line, with measurements taken at 24 hours after chemical dosing in a 24-well plate.ATG_Ahr_CIS is one of 52 assay component(s) measured or calculated from the ATG_CIS assay. It is designed to make measurements of mRNA induction, a form of inducible reporter, as detected with fluorescence intensity signals by Reverse transcription polymerase chain reaction (RT-PCR) and Capillary electrophoresis technology.Data from the assay component ATG_Ahr_CIS was analyzed into 1 assay endpoint. This assay endpoint, ATG_Ahr_CIS, was analyzed with bidirectional fitting relative to DMSO as the negative control and baseline of activity. Using a type of inducible reporter, measures of mRNA for gain or loss-of-signal activity can be used to understand the reporter gene at the transcription factor-level as they relate to the gene AHR. Furthermore, this assay endpoint can be referred to as a primary readout, because this assay has produced multiple assay endpoints where this one serves a reporter gene function. To generalize the intended target to other relatable targets, this assay endpoint is annotated to the dna binding intended target family, where the subfamily is basic helix-loop-helix protein.
Human liver HepG2 cells are transiently transfected with multiple reporter transcription units (MRTUs) in 6-well plates using FuGene 6 reagent (Roche; 3 ml FuGene/1 mg DNA). The MRTU constructs are regulated by a cis-regulating element (promoter). […] A major difference between the CIS and TRANS system is that in CIS activities of endogenous TFs are measured, whereas the TRANS assay evaluates changes in activities of exogenous, chimeric NR-Gal4 proteins. […] At the end of 24 hour incubation, total RNA was isolated using TriZol reagent (Invitrogen). The isolated RNA is then reverse-transcribed using oligo(dT) primer and Mo-MLV reverse transcriptase (Invitrogen) with DNAse I (Ambion) treatment for 30 min. The one-tenth of the produced cDNA was amplified by PCR using Taq DNA polymerase (Invitrogen) and two reporter sequence-specific primers. The PCR products were fluorescently labeled by primer extension with 6-arboxyfluorescein (6-FAM) 5'-labeled reporter sequence-specific primer (2 min at 95 C, 20 s at 68 C and 10 min at 72 C) and these products were digested with 5U of HpaI (New England Biolabs) for 2h at 37 C. […] The raw capillary electrophoresis data was processed using Attagraph software (Attagene).

Aryl hydrocarbon receptor (Homo sapiens), sequence (P35869 whole entry, looked up): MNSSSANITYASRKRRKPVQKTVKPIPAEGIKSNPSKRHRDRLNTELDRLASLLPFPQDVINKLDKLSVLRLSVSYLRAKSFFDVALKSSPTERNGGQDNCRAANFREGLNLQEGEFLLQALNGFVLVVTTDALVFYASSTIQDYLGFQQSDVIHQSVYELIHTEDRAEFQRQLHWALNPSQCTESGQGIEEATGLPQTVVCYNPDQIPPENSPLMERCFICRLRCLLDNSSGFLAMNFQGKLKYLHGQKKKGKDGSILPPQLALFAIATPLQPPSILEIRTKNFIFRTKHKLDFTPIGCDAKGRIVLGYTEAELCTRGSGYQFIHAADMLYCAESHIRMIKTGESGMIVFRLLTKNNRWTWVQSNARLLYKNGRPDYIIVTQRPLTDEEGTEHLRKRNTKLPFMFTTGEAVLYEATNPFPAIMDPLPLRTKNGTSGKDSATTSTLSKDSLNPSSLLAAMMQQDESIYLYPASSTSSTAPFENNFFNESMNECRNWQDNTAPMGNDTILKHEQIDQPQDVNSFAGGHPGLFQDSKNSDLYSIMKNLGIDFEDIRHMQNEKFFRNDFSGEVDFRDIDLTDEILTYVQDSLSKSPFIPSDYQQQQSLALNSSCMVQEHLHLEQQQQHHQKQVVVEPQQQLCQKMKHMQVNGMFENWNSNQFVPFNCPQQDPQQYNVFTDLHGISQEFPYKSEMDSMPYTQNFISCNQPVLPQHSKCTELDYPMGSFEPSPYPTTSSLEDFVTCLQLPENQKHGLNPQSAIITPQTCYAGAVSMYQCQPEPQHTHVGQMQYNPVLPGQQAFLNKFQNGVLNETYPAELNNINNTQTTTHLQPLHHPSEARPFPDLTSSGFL

Compound | outcome | AC50
CC(C)OB(OC(C)C)OC(C)C | inactive | –
CC1=CCC(=C(C)C)CC1 | inactive | –
C=CCCCCCCCCC(=O)OCC | inactive | –
CCCCCCCCCCO[C@@H]1O[C@H](CO)[C@@H](O)[C@H](O)[C@H]1O | inactive | –
CN(C)c1ccc(C=O)cc1 | inactive | –
C=CC(=O)OCC(CO)(COC(=O)C=C)COC(=O)C=C | inactive | –
C=CC(C)(CCC=C(C)C)OC(=O)CC (stereo not given) | inactive | –
CC(C)=CCCC(C)=CC(=O)O | inactive | –
CC(=O)c1ccc2ccccc2c1 | – | 3.53 µM (active)
CC1(C)[C@H](C=C(Cl)Cl)[C@H]1C(=O)OCc1cccc(Oc2ccccc2)c1 | inactive | –
CCC(C)(C)c1cc(O)c(C(C)(C)CC)cc1O | inactive | –
CCOC(=O)CCCCCCCCC(=O)OCC | inactive | –
CCOC(=O)COC(=O)c1ccccc1C(=O)OCC | inactive | –
C1COCO1 | inactive | –
CC1=CC(C)C(C=O)C(C)C1 (stereo not given) (tested in a mixture with another compound) | inactive | –
CCOC(=O)C=Cc1ccccc1 | inactive | –
CCOC(=O)CC1(C)OCC(C)O1 (stereo not given) | inactive | –
[O-]/[N+](=N\O)c1ccccc1 | – | 4.26 µM (active)
O=S(=O)(O)c1cc(S(=O)(=O)O)c2c(N=Nc3ccccc3)c(O)ccc2c1 | inactive | –
NC(=O)NC(N)=O | inactive | –

Compound | outcome | AC50
CC(C)C(=O)c1ccccc1 | inactive | –
CC(=O)N(C)C | inactive | –
C=C(C)C(=O)OCCOCCOC(=O)C(=C)C | inactive | –
CC/C(=C(\c1ccccc1)c1ccc(OCCN(C)C)cc1)c1ccccc1 | inactive | –
Cc1ccccc1S | inactive | –
CC(O)CNCC(C)O (stereo not given) | inactive | –
CN(C)CCC=C1c2ccccc2CCc2ccccc21 | inactive | –
CC1=C(C=O)C(C)(C)CCC1 | inactive | –
CCCC1CCC(=O)CC1 | – | 44.4 µM (active)
CC(=O)CCC(=O)O | inactive | –
CC(=O)c1ccc(C)cc1 | inactive | –
N=C1N=C(N)c2ccccc21 | inactive | –
C=C/C(C)=C/C/C=C(\C)CCC=C(C)C | inactive | –
O=C1OC2(c3ccc(O)cc3Oc3cc(O)ccc32)c2ccccc21 | – | 25.9 µM (active)
CCC(C)(C)C1CCC(OC)CC1 (stereo not given) | inactive | –
COc1ccc(OC)cc1 | inactive | –
CCCCCCCCCO | inactive | –
CCCCCCCCOS(=O)(=O)O | inactive | –
FC(F)(F)c1ccc(Cl)c(Cl)c1 | inactive | –
CCCc1ccc(N)cc1 | inactive | –
